Activity calls are given as the source filed them. Calls follow the shape of the dose curve; as a rule, active = well fitted curve in the direction sought with a large enough effect in the repeat runs; inconclusive = weak or mixed curves; inactive = flat fitted curve, though single readings scatter.
Assay: qHTS assay to test for compound auto fluorescence at 460 nm (blue) in HepG2 cells (AID 720687)
Conditions: autofluorescence 405/460 nm, 1 h; series mostly up to 91.3 µM
Excerpt: U.S. Tox21 Program National Center for Advancing Translational Sciences [NCATS] NIH Chemical Genomics Center [NCGC] U.S. Environmental Protection Agency [EPA] National Institutes of Environmental Health Sciences [NIEHS] National Toxicology Program [NTP] U.S. Food and Drug Administration [FDA] Tox21 Assay Overview: Compound auto fluorescence often interferes with screening of the compound library against various biological targets and signaling pathways. Some of these compounds may have fluorophoric properties. Such properties may interfere with the assay outputs resulting in false positives and/or negatives. To decrease such complications and ensure the compound activities are relevant in terms of biological response, the Tox21 10K compound library was screened for auto fluorescence. From the fluorophores used as reporter signals in our screening assays, the auto fluorescence equivalencies of compounds against three fluorophores have been evaluated: Triamterene, Fluorescein and Rose Bengal sodium for blue, green and red fluorescence, respectively. The fluorescence intensities were measured using Excitation/Emission wavelengths at 405/460nm, 485/535nm and 540/590nm for blue, green and red labels, respectively. This assay includes the blue fluorescence data.
Tox21 Assay Protocol Summary: 2,000 HepG2 cells in 5 uL of culture medium (MEM containing 10% FBS) per well were dispensed into black wall/clear bottom 1536-well plates using a Multidrop Combi Dispenser (ThermoFisher Scientific, Waltham, MA). The assay plates were incubated overnight at 37 C to allow cell attachment to the well bottom, followed by the transfer of 23 nL compound or DMSO vehicle by a pintool work station (Kalypsys , San Diego, CA). After the assay plates were incubated for 1 hr at 37 C and 5% CO2, fluorescence intensities in the assay plates were measured by an Envision (PerkinElmer, Shelton, CT) plate reader using three labels for measuring blue, green and red fluorescence at […] 460, 535 and 590 nm respectively.

**Q.** For `N[C@@H](Cc1c[nH]c2ccccc12)C(=O)O`, which outcome is on record?
**A.** Its outcome is “inactive”.

**Q.** For `CCN(CC)CCOC(=O)c1ccc(N)cc1`, which outcome is on record?
**A.** The outcome was “inactive”.

**Q.** With `CCN1CCCC1=O` as the compound, how does the outcome read?
**A.** The outcome was “inactive”.

**Q.** Which outcome does the source give for `O=C(OCc1ccccc1)c1ccccc1` here?
**A.** Its outcome is “inactive”.

**Q.** Which outcome does the source give for `C1CNCCN1` here?
**A.** The outcome was “inactive”.

**Q.** With `CCCCCCCC(=O)OCC(O)CO` (stereo not given) as the compound, how does the outcome read?
**A.** Its outcome is “inactive”.

**Q.** For `C[C@]12CC[C@@H]3c4ccc(O)cc4C[C@@H](CCCCCCCCCS(=O)CCCC(F)(F)C(F)(F)F)[C@H]3[C@@H]1CC[C@@H]2O` (stereo not given in full), which outcome is on record?
**A.** Its outcome is “inactive”.

**Q.** With `Cc1cnc(NC(=O)C2=C(O)c3ccccc3S(=O)(=O)N2C)s1` as the compound, how does the outcome read?
**A.** The outcome was “inactive”.

**Q.** Which outcome does the source give for `COC(=O)c1ccc(C=O)cc1` here?
**A.** The outcome was “inactive”.

**Q.** With `COc1ccc(O)cc1` as the compound, how does the outcome read?
**A.** Its outcome is “inactive”.

**Q.** With `CN(C)Cc1cc(CN(C)C)c(O)c(CN(C)C)c1` as the compound, how does the outcome read?
**A.** The outcome was “inactive”.

**Q.** For `NC(=O)OCC(COC(N)=O)c1ccccc1`, which outcome is on record?
**A.** The outcome was “inactive”.

**Q.** With `NCCNc1cccc2ccccc12` as the compound, how does the outcome read?
**A.** The outcome was “inactive”.

**Q.** Which outcome does the source give for `CO[C@H]1C=CO[C@@]2(C)Oc3c(C)c(O)c4c(O)c(c(/C=N/N5CCN(C)CC5)c(O)c4c3C2=O)NC(=O)/C(C)=C\C=C[C@H](C)[C@H](O)[C@@H](C)[C@@H](O)[C@@H](C)[C@H](OC(C)=O)[C@@H]1C` here?
**A.** The outcome was “inactive”.

**Q.** With `COCCOCCOC` as the compound, how does the outcome read?
**A.** Its outcome is “inactive”.

**Q.** With `COc1ccccc1O` as the compound, how does the outcome read?
**A.** The outcome was “inactive”.

**Q.** Which outcome does the source give for `Nc1cccc(N)c1` here?
**A.** Its outcome is “inactive”.

**Q.** With `CC(C)(C)NCC(O)c1ccc(O)c(CO)c1` (stereo not given) as the compound, how does the outcome read?
**A.** Its outcome is “inactive”.

**Q.** With `O=c1c(-c2ccc(O)cc2)coc2cc(O)cc(O)c12` as the compound, how does the outcome read?
**A.** The outcome was “inactive”.

**Q.** For `C=CC(=O)NC(C)(C)CS(=O)(=O)O`, which outcome is on record?
**A.** The outcome was “inactive”.

**Q.** With `COc1ccc(C(=O)c2ccccc2)c(O)c1` as the compound, how does the outcome read?
**A.** Its outcome is “inactive”.

**Q.** For `O=c1cc[nH]c(=O)[nH]1`, which outcome is on record?
**A.** Its outcome is “inactive”.

**Q.** For `CC(=O)Oc1ccccc1C(=O)O`, which outcome is on record?
**A.** Its outcome is “inactive”.

**Q.** With `Cc1c(N(C)C)c(=O)n(-c2ccccc2)n1C` as the compound, how does the outcome read?
**A.** The outcome was “inactive”.

**Q.** For `Cn1cnc2c1c(=O)[nH]c(=O)n2C`, which outcome is on record?
**A.** The outcome was “inactive”.

**Q.** Which outcome does the source give for `CC(=O)/C=C/C1=C(C)CCCC1(C)C` here?
**A.** The outcome was “inactive”.

**Q.** With `OCCCc1ccccc1` as the compound, how does the outcome read?
**A.** The outcome was “inactive”.

**Q.** Which outcome does the source give for `COC(=O)C1CCC(C(=O)OC)CC1` (stereo not given) here?
**A.** Its outcome is “inactive”.

**Q.** For `CCCCCCCCCCCCCC(=O)OC(C)C`, which outcome is on record?
**A.** Its outcome is “inactive”.

**Q.** For `Cc1c(N(C)CS(=O)(=O)O)c(=O)n(-c2ccccc2)n1C`, which outcome is on record?
**A.** Its outcome is “inactive”.

**Q.** Which outcome does the source give for `C=C(C)OC(C)=O` here?
**A.** The outcome was “inactive”.

**Q.** For `CC(C)Cc1ccc(C(C)C(=O)O)cc1` (stereo not given), which outcome is on record?
**A.** Its outcome is “inactive”.

**Q.** With `NC(N)=NC(N)=NCCc1ccccc1` as the compound, how does the outcome read?
**A.** Its outcome is “inactive”.

**Q.** For `COC1=CC(=O)C[C@@H](C)[C@]12Oc1c(Cl)c(OC)cc(OC)c1C2=O`, which outcome is on record?
**A.** Its outcome is “inactive”.

**Q.** For `O=C(O)CCCCC1CCSS1` (stereo not given), which outcome is on record?
**A.** The outcome was “inactive”.

**Q.** With `C=C(C)C(N)=O` as the compound, how does the outcome read?
**A.** Its outcome is “inactive”.

**Q.** For `CCCCCCCCCCCCCCCCCC(=O)OCC(O)CO` (stereo not given), which outcome is on record?
**A.** The outcome was “inactive”.

**Q.** With `CC(O)COc1ccccc1` (stereo not given) as the compound, how does the outcome read?
**A.** Its outcome is “inactive”.

**Q.** For `CC(C)CC(C)CC(O)CC(C)C` (stereo not given), which outcome is on record?
**A.** Its outcome is “inactive”.

**Q.** With `COc1cc2c(c(OC)c1OC)-c1ccc(OC)c(=O)cc1[C@@H](NC(C)=O)CC2` as the compound, how does the outcome read?
**A.** Its outcome is “inactive”.

Source: PubChem BioAssay (Tox21)
